Results taken from PubChem BioAssay (EPA / NIEHS).
Results filed as inconclusive are left out. Activity calls are given as the source filed them. How the source made its calls: active means hit-call score of the fitted dose curve at least 0.9, where 1 is the maximum; inconclusive means response in the unintended direction; inactive means score below 0.9.

Columns and labels:
[1] = system: zebrafish Androgen Receptor (AR), gene 100005148; test: ATG_zfAR_XSP1: Attagene TRANS-FACTORIAL Multi-Species (XSP1) HepG2 Assay for zebrafish Androgen Receptor (AR) (AID 2283771)
Outline: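 Gain-of-signal versus DMSO was measured as reporter transcripts quantified by RT-PCR, fluorescent labelling and capillary electrophoresis after 24 h chemical exposure. The cells were HepG2 expressing a chimeric zebrafish AR-GAL4, co-stimulated with 3 nM 6-alpha-fluorotestosterone.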

[2] = molecular target: zebrafish Estrogen Receptor (ESR1), esr1 (gene 259252) (UniProt P57717); test: ATG_zfER1_XSP1: Attagene TRANS-FACTORIAL Multi-Species (XSP1) HepG2 Assay for zebrafish Estrogen Receptor (ESR1) (AID 2283772)
Outline: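 Reporter mRNA induction, gauged via RT-PCR/capillary electrophoresis fluorescence relative to DMSO controls, in HepG2 cells transiently carrying GAL4-UAS reporter units; 24 h dosing.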

[3] = system: zebrafish Estrogen Receptor (ESR2B), gene 317733; test: ATG_zfER2b_XSP1: Attagene TRANS-FACTORIAL Multi-Species (XSP1) HepG2 Assay for zebrafish Estrogen Receptor (ESR2B) (AID 2283773)
Outline: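 Medium contained 3 nM 6-alpha-fluorotestosterone. Reporter mRNA induction by exogenous zebrafish ER2b-Gal4 chimera was read 24 h post-dose in transiently transfected HepG2 cells, using RT-PCR, fluorescent labelling, HpaI digestion and capillary electrophoresis.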

[4] = system: frog Estrogen Receptor (ESR2), gene 100174814; test: ATG_frER2_XSP1: Attagene TRANS-FACTORIAL Multi-Species (XSP1) HepG2 Assay for frog Estrogen Receptor (ESR2) (AID 2283774)
Outline: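 Reporter mRNA from a multiplexed TRANS system, measured by RT-PCR with fluorescent labelling and capillary electrophoresis, 24 hours after chemical exposure. Human HepG2 liver cells carried exogenous frog ER-Gal4 chimera; medium included 3 nM 6-alpha-fluorotestosterone; increases versus DMSO analysed.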

[5] = system: zebrafish Estrogen Receptor (ESR2A), gene 317734; test: ATG_zfER2a_XSP1: Attagene TRANS-FACTORIAL Multi-Species (XSP1) HepG2 Assay for zebrafish Estrogen Receptor (ESR2A) (AID 2283778)
Outline: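 Reporter transcripts were quantified by RT-PCR, 6-FAM labelling, HpaI digestion and capillary electrophoresis after 24 h dosing. The cells were HepG2 transiently carrying a zebrafish ER2a–Gal4 construct plus multiplexed UAS reporters; medium contained 3 nM 6-alpha-fluorotestosterone.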

[6] = molecular target: chicken Estrogen Receptor (ESR1), ESR1 (gene 396099) (UniProt P06212); test: ATG_chERa_XSP1: Attagene TRANS-FACTORIAL Multi-Species (XSP1) HepG2 Assay for chicken Estrogen Receptor (ESR1) (AID 2283779)
Outline: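 Trans-activation of an exogenous chicken ERα–Gal4 chimera read as reporter transcript (RT-PCR, fluorescent labeling, capillary electrophoresis) after 24 h compound exposure of transfected HepG2; medium held 3 nM 6-alpha-fluorotestosterone. Positive-direction fit against DMSO.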

[7] = molecular target: Estrogen receptor (Homo sapiens) (UniProt P03372); test: ATG_hERa_XSP1: Attagene TRANS-FACTORIAL Multi-Species (XSP1) HepG2 Assay for human Estrogen Receptor (ESR1) (AID 2283780)
Outline: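 Reporter transcripts from multiplexed GAL4-UAS units driven by NR-Gal4 chimeras in transiently transfected HepG2 were measured by RT-PCR with capillary electrophoresis 24 h post-dose, with 3 nM 6-alpha-fluorotestosterone present; gain-of-signal relative to DMSO.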

[8] = system: turtle Estrogen Receptor (ESR1), gene 101933533; test: ATG_trERa_XSP1: Attagene TRANS-FACTORIAL Multi-Species (XSP1) HepG2 Assay for turtle Estrogen Receptor (ESR1) (AID 2283781)
Outline: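 Transactivation measured 24 h post-dose as reporter mRNA (RT-PCR, fluorescent capillary electrophoresis) from an NR-Gal4 turtle ER construct in HepG2. Medium included 3 nM 6-alpha-fluorotestosterone; increase over DMSO fitted.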

[9] = STM_H9_NormalizedViability: Cytotoxicity Assessment at 120 hours in the Stemina devTOX quickPredict H9 human embryonic stem cell (hESC)-based Assay (AID 2283784)
Outline: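 Here, H9 cells received test compound with daily medium renewal. Each plate included methotrexate references (1uM, 5 nM), 0.1% DMSO and media blanks; CellTiter-Fluor RFU was normalized to DMSO.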

[10] = molecular target: Estrogen receptor beta (Homo sapiens) (UniProt Q92731); test: ATG_hERb_XSP1: Attagene TRANS-FACTORIAL Multi-Species (XSP1) HepG2 Assay for human Estrogen Receptor (ESR2) (AID 2283788)
Outline: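 HepG2 cells transiently transfected with multiplexed GAL4-UAS reporter units carrying chimeric human ERβ-Gal4; 24 h compound exposure with 3 nM 6-alpha-fluorotestosterone present. Reporter mRNA quantified by RT-PCR, FAM labelling and capillary electrophoresis; gain-of-signal fitted versus DMSO.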

[11] = ATG_M_06_XSP1: Attagene TRANS-FACTORIAL Multi-Species (XSP1) HepG2 Assay for M06 Transcription Factor (Internal Marker) (AID 2283790)
Outline: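 This background-control readout tracks M06 reporter mRNA, measured by RT-PCR and capillary electrophoresis. HepG2 cells transiently carrying the GAL4-UAS reporter panel were dosed for 24 h with 3 nM 6-alpha-fluorotestosterone added for partial AR stimulation; increases were scored relative to DMSO.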

[12] = ATG_M_61_XSP1: Attagene TRANS-FACTORIAL Multi-Species (XSP1) HepG2 Assay for M61 Transcription Factor (Internal Marker) (AID 2283797)
Outline: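 Background-control readout: reporter transcripts measured by RT-PCR and capillary electrophoresis 24 h after dosing transiently transfected HepG2 multi-reporter cells, with 3 nM 6-alpha-fluorotestosterone present. Fitted in the positive direction relative to DMSO.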

[13] = ATG_M_19_XSP1: Attagene TRANS-FACTORIAL Multi-Species (XSP1) HepG2 Assay for M19 Transcription Factor (Internal Marker) (AID 2283798)
Outline: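 Readout is reporter mRNA induction quantified via RT-PCR, 6-FAM labeling, HpaI digestion and capillary electrophoresis, fitted in the positive direction versus DMSO baseline. Transfected HepG2 cells exposed 24 h, medium including 3 nM 6-alpha-fluorotestosterone.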

[14] = ATG_M_32_XSP1: Attagene TRANS-FACTORIAL Multi-Species (XSP1) HepG2 Assay for M32 Transcription Factor (Internal Marker) (AID 2283799)
Outline: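 Reporter transcripts from the M32 internal-control unit measured by RT-PCR, FAM labelling, HpaI digestion and capillary electrophoresis after 24 h compound exposure of transfected HepG2, 3 nM 6-alpha-fluorotestosterone included; DMSO baseline, positive-direction fit.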

[15] = molecular target: Peroxisome proliferator-activated receptor gamma (Homo sapiens) (UniProt P37231); test: ATG_hPPARg_XSP1: Attagene TRANS-FACTORIAL Multi-Species (XSP1) HepG2 Assay for human Peroxisome Proliferator-activated Receptor gamma (PPARg) (AID 2283800)
Outline: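 Reporter mRNA induction, measured by RT-PCR with capillary electrophoresis 24 h after dosing, scored as gain over DMSO. Transfected HepG2 cells express exogenous NR-Gal4 chimeras driving GAL4-UAS reporters; medium includes 3 nM 6-alpha-fluorotestosterone.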

[16] = ACEA_AR_antagonist_AUC_viability: ACEA Biosciences xCELLigence Real-Time Cell Analysis on Androgen Receptor Antagonism for Viability (AID 2283776);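 further: 22Rv1 human prostate cancer cells growing on impedance electrode plates; area under impedance growth curve at 80 h after dosing as viability; hits lower the growth signal relative to DMSO meaning cytotoxicity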
Outline: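 22Rv1 prostate cells, continuous dosing up to 100 uM final (0.5% DMSO max), duplicate plates. Growth measured by impedance; AUC at 80 h, loss of signal vs DMSO.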

[17] = ACEA_ER_AUC_viability: ACEA Biosciences xCELLigence Real-Time Cell Analysis on Estrogen Receptor Agonism for Viability (AID 2283782);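 further: hit means loss of impedance signal meaning reduced cell growth or viability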
Outline: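 Viability endpoint: reduced impedance area under the curve relative to DMSO, recorded by real-time electrode sensing over ~80 h of continuous exposure. Duplicate plates of T47D in hormone-depleted medium; eight concentrations, 1:4 dilutions, 100 uM maximum.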

[18] = ACEA_AR_agonist_AUC_viability: ACEA Biosciences xCELLigence Real-Time Cell Analysis on Androgen Receptor Agonism for Viability (AID 2283775);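 on AC50: viability read 80 hours after compound addition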
Outline: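 Viability endpoint from xCELLigence impedance in 22Rv1 prostate cells at 80 h. Eight-point series, 100 uM maximum final.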

[19] = molecular target: AR (gene 367) (UniProt P10275); test: ACEA_AR_antagonist_80hr: ACEA Biosciences xCELLigence Real-Time Cell Analysis on Androgen Receptor Antagonism for Proliferation (AID 2283787);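 further: 22Rv1 human prostate cancer cells with growth followed by electrical impedance; hits lower the impedance growth signal relative to DMSO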
Outline: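 Impedance-based real-time growth of 22Rv1 prostate cells, read 80 h after dosing. Eight concentrations, 1:4 series, top 100 uM final (0.5% DMSO), n = 2; signal decrease scored against DMSO.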

[20] = molecular target: AR (gene 367) (UniProt P10275); test: ACEA_AR_agonist_80hr: ACEA Biosciences xCELLigence Real-Time Cell Analysis on Androgen Receptor Agonism for Proliferation (AID 2283783);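 further: hits increase impedance growth signal above DMSO baseline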
Outline: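 Eight concentrations, 1:4 serial dilution from a 100 uM final top, in biological duplicate. Impedance-based real-time growth of 22Rv1 cells after overnight baseline, recorded hourly and read at 80 hours. Controls: testosterone, MG132, assay media.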

Sequence of AR (gene 367) (P10275 whole entry, looked up): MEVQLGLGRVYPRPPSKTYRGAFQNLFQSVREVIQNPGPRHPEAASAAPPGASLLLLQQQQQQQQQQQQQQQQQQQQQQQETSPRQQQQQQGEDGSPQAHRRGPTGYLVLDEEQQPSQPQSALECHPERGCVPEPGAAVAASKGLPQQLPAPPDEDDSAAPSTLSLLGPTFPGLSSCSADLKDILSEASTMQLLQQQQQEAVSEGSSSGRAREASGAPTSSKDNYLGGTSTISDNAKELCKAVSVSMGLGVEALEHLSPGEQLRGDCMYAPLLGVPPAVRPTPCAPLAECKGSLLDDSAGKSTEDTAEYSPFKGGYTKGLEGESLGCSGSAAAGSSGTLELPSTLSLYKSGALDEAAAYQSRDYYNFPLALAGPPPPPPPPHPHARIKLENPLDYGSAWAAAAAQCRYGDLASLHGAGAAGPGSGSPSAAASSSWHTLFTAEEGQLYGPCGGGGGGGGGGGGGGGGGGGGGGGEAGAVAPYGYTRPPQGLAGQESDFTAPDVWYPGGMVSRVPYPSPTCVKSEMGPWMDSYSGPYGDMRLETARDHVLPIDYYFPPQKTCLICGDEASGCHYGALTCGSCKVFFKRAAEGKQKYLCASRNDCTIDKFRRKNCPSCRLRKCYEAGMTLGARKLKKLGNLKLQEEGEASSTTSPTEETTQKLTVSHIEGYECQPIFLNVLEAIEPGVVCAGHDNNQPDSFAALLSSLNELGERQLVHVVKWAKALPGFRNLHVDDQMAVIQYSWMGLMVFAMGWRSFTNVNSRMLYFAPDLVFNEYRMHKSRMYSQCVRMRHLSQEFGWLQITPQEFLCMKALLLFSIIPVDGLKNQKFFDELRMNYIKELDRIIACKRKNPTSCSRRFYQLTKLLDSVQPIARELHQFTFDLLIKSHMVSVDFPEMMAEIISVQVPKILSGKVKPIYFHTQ
Sequence of Estrogen receptor beta (Homo sapiens) (Q92731 whole entry, looked up, the tested form may be a part): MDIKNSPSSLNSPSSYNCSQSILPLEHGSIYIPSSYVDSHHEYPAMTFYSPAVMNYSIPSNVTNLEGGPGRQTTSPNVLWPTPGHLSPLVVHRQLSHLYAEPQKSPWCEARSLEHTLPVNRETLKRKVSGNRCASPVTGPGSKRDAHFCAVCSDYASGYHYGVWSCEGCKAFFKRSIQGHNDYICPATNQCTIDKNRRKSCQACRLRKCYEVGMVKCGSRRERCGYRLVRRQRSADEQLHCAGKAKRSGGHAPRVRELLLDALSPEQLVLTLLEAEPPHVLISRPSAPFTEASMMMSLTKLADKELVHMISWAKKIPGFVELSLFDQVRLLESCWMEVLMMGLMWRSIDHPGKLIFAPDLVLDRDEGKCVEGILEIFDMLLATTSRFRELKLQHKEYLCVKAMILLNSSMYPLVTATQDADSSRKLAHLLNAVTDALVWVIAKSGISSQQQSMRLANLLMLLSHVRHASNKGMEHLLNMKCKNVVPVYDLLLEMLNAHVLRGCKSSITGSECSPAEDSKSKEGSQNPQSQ
Sequence of zebrafish Estrogen Receptor (ESR1), esr1 (gene 259252) (P57717 whole entry, looked up, the tested form may be a part): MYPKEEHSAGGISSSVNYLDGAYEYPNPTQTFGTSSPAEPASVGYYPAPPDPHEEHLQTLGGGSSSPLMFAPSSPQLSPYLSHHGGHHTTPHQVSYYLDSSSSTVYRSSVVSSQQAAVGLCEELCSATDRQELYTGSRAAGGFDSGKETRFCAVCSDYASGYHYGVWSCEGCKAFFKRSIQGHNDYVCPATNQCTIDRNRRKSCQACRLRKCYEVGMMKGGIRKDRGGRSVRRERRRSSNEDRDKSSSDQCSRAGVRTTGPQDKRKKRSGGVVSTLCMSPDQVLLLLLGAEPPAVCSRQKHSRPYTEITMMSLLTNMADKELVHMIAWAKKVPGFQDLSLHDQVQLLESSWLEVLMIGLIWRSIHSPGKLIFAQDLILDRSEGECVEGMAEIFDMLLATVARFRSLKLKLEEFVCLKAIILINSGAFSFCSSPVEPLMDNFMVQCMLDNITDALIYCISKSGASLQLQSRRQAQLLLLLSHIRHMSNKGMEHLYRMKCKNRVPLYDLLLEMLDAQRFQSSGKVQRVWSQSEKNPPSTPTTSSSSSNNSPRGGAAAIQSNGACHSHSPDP
Sequence of Peroxisome proliferator-activated receptor gamma (Homo sapiens) (P37231 whole entry, looked up, the tested form may be a part): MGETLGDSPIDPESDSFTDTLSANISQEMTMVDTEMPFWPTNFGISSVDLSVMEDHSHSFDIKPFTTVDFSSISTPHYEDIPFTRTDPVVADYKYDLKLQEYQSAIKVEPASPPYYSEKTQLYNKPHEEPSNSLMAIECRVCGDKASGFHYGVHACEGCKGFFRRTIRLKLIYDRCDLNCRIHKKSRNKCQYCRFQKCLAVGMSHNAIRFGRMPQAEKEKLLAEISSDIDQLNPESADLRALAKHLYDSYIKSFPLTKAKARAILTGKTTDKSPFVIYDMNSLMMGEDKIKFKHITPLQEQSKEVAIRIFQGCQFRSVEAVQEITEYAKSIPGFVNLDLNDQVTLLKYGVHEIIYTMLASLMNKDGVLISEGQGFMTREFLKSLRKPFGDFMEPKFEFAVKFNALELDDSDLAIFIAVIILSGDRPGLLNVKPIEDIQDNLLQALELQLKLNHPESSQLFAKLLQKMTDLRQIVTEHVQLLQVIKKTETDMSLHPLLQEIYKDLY
Sequence of chicken Estrogen Receptor (ESR1), ESR1 (gene 396099) (P06212 whole entry, looked up, the tested form may be a part): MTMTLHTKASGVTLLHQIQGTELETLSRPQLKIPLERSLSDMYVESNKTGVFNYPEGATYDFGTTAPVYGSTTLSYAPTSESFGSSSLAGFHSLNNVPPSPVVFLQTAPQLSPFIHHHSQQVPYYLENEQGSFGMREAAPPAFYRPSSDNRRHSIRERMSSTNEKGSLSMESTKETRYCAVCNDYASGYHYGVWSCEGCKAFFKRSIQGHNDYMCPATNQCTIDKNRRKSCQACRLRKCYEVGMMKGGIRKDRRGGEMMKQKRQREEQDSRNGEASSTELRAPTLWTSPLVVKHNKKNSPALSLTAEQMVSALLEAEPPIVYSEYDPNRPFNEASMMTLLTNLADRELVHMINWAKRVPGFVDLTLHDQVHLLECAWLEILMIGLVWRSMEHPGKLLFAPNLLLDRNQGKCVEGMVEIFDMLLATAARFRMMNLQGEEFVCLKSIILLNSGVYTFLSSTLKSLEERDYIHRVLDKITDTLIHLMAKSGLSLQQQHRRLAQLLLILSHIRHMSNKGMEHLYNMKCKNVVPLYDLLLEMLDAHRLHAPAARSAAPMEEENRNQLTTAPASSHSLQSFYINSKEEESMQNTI
Sequence of Estrogen receptor (Homo sapiens) (P03372 whole entry, looked up, the tested form may be a part): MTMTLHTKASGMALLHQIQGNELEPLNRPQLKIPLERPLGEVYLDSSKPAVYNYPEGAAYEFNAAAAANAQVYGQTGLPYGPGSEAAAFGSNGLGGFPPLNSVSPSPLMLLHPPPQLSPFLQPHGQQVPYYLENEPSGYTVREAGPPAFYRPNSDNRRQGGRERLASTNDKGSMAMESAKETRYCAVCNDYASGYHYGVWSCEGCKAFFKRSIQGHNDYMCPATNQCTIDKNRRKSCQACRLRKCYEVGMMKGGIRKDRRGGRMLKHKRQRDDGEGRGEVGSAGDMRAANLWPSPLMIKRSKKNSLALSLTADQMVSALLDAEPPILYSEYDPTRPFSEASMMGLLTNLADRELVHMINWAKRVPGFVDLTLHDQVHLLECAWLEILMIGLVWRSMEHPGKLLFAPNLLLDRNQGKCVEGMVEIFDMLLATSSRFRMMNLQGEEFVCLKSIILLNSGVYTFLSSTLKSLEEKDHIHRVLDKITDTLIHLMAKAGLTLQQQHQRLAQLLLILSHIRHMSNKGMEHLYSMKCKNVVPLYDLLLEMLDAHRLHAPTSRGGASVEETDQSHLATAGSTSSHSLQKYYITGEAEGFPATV

Structure (SMILES): O=P(Oc1ccccc1)(Oc1ccccc1)Oc1ccccc1
- outcome [1]: inactive
- outcome [2]: inactive
- AC50 [3]: 5.84 µM (active)
- AC50 [4]: 2.77 µM (active)
- outcome [5]: inactive
- AC50 [6]: 0.8 µM (active)
- AC50 [7]: 0.991 µM (active)
- AC50 [8]: 1.66 µM (active)
- outcome [9]: inactive
- outcome [10]: inactive
- outcome [11]: inactive
- outcome [12]: inactive
- outcome [13]: inactive
- outcome [14]: inactive
- AC50 [15]: 6.88 µM (active)

Structure (SMILES): CCC(C)(C)c1ccc(O)cc1
- AC50 [9]: 50 µM (active)

Structure (SMILES): CCCCC(CC)COC(=O)c1c(Br)c(Br)c(Br)c(Br)c1C(=O)OCC(CC)CCCC (configuration not stated)
- outcome [16]: inactive

Structure (SMILES): COC(N)=O
- outcome [16]: inactive
- outcome [17]: inactive

Structure (SMILES): Cc1cc(C)c(C(=O)P(=O)(c2ccccc2)c2ccccc2)c(C)c1
- AC50 [17]: 73.1 µM (active)

Structure (SMILES): O=S1(=O)OCC2C(CO1)C1(Cl)C(Cl)=C(Cl)C2(Cl)C1(Cl)Cl (configuration not stated)
- outcome [16]: inactive
- AC50 [17]: 83 µM (active)

Structure (SMILES): CO/N=C(/C(=O)OC)c1ccccc1COc1ccccc1C
- outcome [18]: inactive
- outcome [16]: inactive
- outcome [19]: inactive

Structure (SMILES): CC1(C)CN=C(NN=C(/C=C/c2ccc(C(F)(F)F)cc2)/C=C/c2ccc(C(F)(F)F)cc2)NC1
- AC50 [18]: 12.6 µM (active)
- AC50 [16]: 11.1 µM (active)
- AC50 [17]: 2.02 µM (active)
- AC50 [19]: 12.3 µM (active)

Structure (SMILES): COCCOCCO
- outcome [16]: inactive
- outcome [17]: inactive

Structure (SMILES): CCOP(=S)(OCC)SCSc1ccc(Cl)cc1
- AC50 [17]: 27.9 µM (active)

Structure (SMILES): FC(F)(F)c1ccc(Cl)cc1
- outcome [16]: inactive

Structure (SMILES): Nc1ccc(Sc2ccc(N)cc2)cc1
- outcome [17]: inactive

Structure (SMILES): CC(C)(C)c1ccccc1OP(=O)(Oc1ccccc1)Oc1ccccc1
- outcome [17]: inactive

Structure (SMILES): CCN(CC)c1ccccc1
- outcome [16]: inactive
- outcome [20]: inactive
- outcome [19]: inactive

Structure (SMILES): CCOC(=O)c1ccccc1C(=O)OCC
- outcome [16]: inactive
- outcome [17]: inactive
- outcome [9]: inactive

Structure (SMILES): c1ccc2c(c1)Nc1ccccc1S2
- outcome [18]: inactive
- AC50 [16]: 21.7 µM (active)
- outcome [17]: inactive
- outcome [9]: inactive

Structure (SMILES): CCNc1nc(Cl)nc(NC(C)(C)C)n1
- outcome [18]: inactive
- outcome [16]: inactive
- outcome [20]: inactive
- outcome [19]: inactive

Structure (SMILES): CCCCN(CC)C(=O)SCCC
- outcome [18]: inactive
- outcome [16]: inactive
- outcome [20]: inactive
- outcome [19]: inactive

Structure (SMILES): Cc1ccc(N)cc1N
- outcome [16]: inactive
- AC50 [9]: 36.1 µM (active)

Structure (SMILES): CCC1(c2ccccc2)C(=O)N=C(O)NC1=O (configuration not stated)
- outcome [18]: inactive
- outcome [16]: inactive
- outcome [9]: inactive

Structure (SMILES): c1cc2c3c(cccc3c1)CC2
- outcome [18]: inactive
- outcome [16]: inactive
- outcome [20]: inactive
- outcome [19]: inactive

Structure (SMILES): CC(Cl)(Cl)C(=O)O
- outcome [16]: inactive

Structure (SMILES): COC(=O)C(F)(F)C(F)(F)OC(F)(C(F)(F)F)C(F)(F)OC(F)=C(F)F (configuration not stated)
- outcome [17]: inactive

Structure (SMILES): O=C(O)C1C(C(=O)O)C2(Cl)C(Cl)=C(Cl)C1(Cl)C2(Cl)Cl (configuration not stated)
- outcome [18]: inactive
- outcome [16]: inactive
- outcome [9]: inactive

Structure (SMILES): CC(C)(C)N(NC(=O)c1ccc(Cl)cc1)C(=O)c1ccccc1
- outcome [18]: inactive
- outcome [16]: inactive
- outcome [19]: inactive

Structure (SMILES): Nc1ccc2ccccc2c1
- outcome [16]: inactive
- outcome [9]: inactive

Structure (SMILES): CCOP(=S)(OCC)SCn1nnc2ccccc2c1=O
- outcome [17]: inactive

Structure (SMILES): ClC(Cl)=C(c1ccc(Cl)cc1)c1ccccc1Cl
- outcome [17]: inactive

Structure (SMILES): [N-]=[N+]=[N-]
- outcome [18]: inactive
- AC50 [16]: 50 µM (active)
- AC50 [19]: 50 µM (active)

Structure (SMILES): O=C(CBr)OCc1ccccc1
- outcome [18]: inactive
- outcome [17]: inactive

Structure (SMILES): CN(C)C(=O)Cl
- outcome [16]: inactive

Structure (SMILES): c1nc[nH]n1
- outcome [16]: inactive

Structure (SMILES): Oc1ccccc1Br
- outcome [17]: inactive

Structure (SMILES): CCCCC(CC)COP(=O)(Oc1ccccc1)Oc1ccccc1 (configuration not stated)
- outcome [18]: inactive
- AC50 [16]: 16.6 µM (active)
- AC50 [17]: 85.5 µM (active)
- outcome [9]: inactive
- AC50 [19]: 16.6 µM (active)
